Screening results as filed in PubChem.
Only a selection was taken, and hits are over-represented in it overall.
Giardia FBPA inh-1: qHTS Assay for Inhibitors of Fructose-1,6-bisphosphate Aldolase from Giardia Lamblia; purified Giardia FBPA; Potency, µM (series often up to 59.6 µM), without a hit: at the top dose activity, negative = inhibition, hits mostly inhibitors; hit rate 0.71% among 290,000; note: potency is the fitted concentration of half-maximal effect; % is set by controls: 0 for no effect and ±100 for the full control effect; nearly all actives have a fitted effect of over 55% in size
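Giardia FBPA (40 nM reagent) was preincubated 10 min at RT with compound (up to 57.5 uM final), then substrate plus GAPDH/TPI/NAD/arsenate coupling system with diaphorase/resazurin was added; resorufin fluorescence (525/598 nm) was read after 20 min.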
Tb PYK inh: qHTS of Trypanosoma Brucei Inhibitors | AID 624173, 2012 | pyruvate kinase (Trypanosoma brucei), Q57TT1 | TbPYK enzyme, Kinase-Glo Plus ATP luminescence, 45 min | hit rate 0.12% among 410,000 | Potency, µM (highest dose often 76.8 µM), for inactives: at the top dose activity, negative = inhibition, most hits filed as inhibitors; note: potency is the fitted concentration of half-maximal effect; % is set by controls: 0 for no effect and ±100 for the full control effect; nearly all actives have a fitted effect of over 50% in size
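Screened from lowest to highest concentration, compounds were pinned into TbPYK/substrate mixtures, and ADP (130 uM final) was added. Plates sat at room temperature for 45 min prior to Kinase-Glo Plus detection by luminescence.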
Sm TGR block: qHTS Assay for the Inhibitors of Schistosoma Mansoni Peroxiredoxins. Schistosoma mansoni thioredoxin glutathione reductase (TGR), Q962Y6. purified TGR, DTNB reduction, TNB absorbance 405 nm. Potency, µM (titrated, usually from 114 µM), for the others: at the highest dose activity change, negative = inhibition, actives largely listed as inhibitors. hit rate 3% among 360,000. AID 485364, 2010; note: potency is the fitted concentration of half-maximal effect; % is set by controls: 0 for no effect and ±100 for the full control effect; nearly all actives have a fitted effect of over 60% in size
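TGR 20 nM + NADPH 100 uM (dispensed conc.), cpd preinc 15 min RT; start with NADPH (500 uM addition) then DTNB (15 mM addition). Kinetic TNB absorbance, 405 nm filter. Four-parameter Hill fit across titration.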
CHX counter: Cycloheximide Counterscreen for Small Molecule Inhibitors of Shiga Toxin; AID 2314, 2010; hit rate 12% among 300,000; max response, %; cell reporter, cycloheximide protein synthesis inhibition counterscreen; in the data active = max response mostly above about 13%, no sharp cut-off; inactive = mostly below about 14%; note: read at 38.3 µM for the half of the compounds with a filed dose; 0% is about no effect
Shiga toxin inh: A qHTS for Small Molecule Inhibitors of Shiga Toxin | Vero cells, Shiga toxin protein synthesis inhibition reporter | inhibition, % at 38.7 µM | hit rate 9.2% among 290,000 | AID 2315, 2010; in the data active = inhibition mostly above about 28%, no sharp cut-off; inactive = mostly below about 43%; note: 0% is about no effect
LmPK inhibitor: qHTS Assay for Inhibitors of Leishmania Mexicana Pyruvate Kinase (LmPK). hit rate 0.37% among 290,000. Potency, µM (titrated, usually from 57.5 µM), for inactives: at the highest dose activity change, negative = inhibition, actives largely listed as inhibitors. purified LmPK, Kinase-Glo ATP luminescence, 1 h. Q27686; note: potency is the fitted concentration of half-maximal effect; % is set by controls: 0 for no effect and ±100 for the full control effect
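Purified LmPK (0.1 nM) with 0.5 mM PEP and 0.1 mM ADP in imidazole buffer pH 7.2 with MgCl2/KCl, 1 h at room temperature. ATP formed was read by luciferase luminescence and normalized to no-enzyme and uninhibited controls.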
Giardia growth: qHTS Assay for Inhibitors of Fructose-1,6-bisphosphate Aldolase from Giardia Lamblia: Giardia lamblia growth inhibition; shares compounds with Giardia FBPA inh-1; Giardia lamblia trophozoite growth inhibition; hit rate 5% among 1,500; Potency, µM (doses to about 57.5 µM), inactives show at the top dose activity change, negative = inhibition, hits mostly inhibitors; AID 2785, 2010;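 note: potency is the fitted concentration of half-maximal effect; trophozoites exposed to compound for 48 h at 37 °C; % is set by controls: 0 for no effect and ±100 for the full control effect; nearly all actives have a fitted effect of over 70% in size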
Mammalian tox: qHTS Assay for Inhibitors of Fructose-1,6-bisphosphate Aldolase from Giardia Lamblia: Mammalian cellular toxicity | shares compounds with Giardia FBPA inh-1 | mammalian cell viability counter-screen, qHTS | Potency, µM (titrated, usually from 57.5 µM), without a hit: top-dose viability change, negative = toxicity, most hits filed as inhibitors | hit rate 4% among 1,500;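 note: Chinese hamster ovary cells used as mammalian cytotoxicity surrogate; viability measured as cellular ATP by luminescence; potency is the fitted concentration of half-maximal effect; compound exposure lasted 48 h before reading; % is set by controls: 0 for no effect and ±100 for the full control effect; nearly all actives have a fitted effect of over 60% in size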
Giardia FBPA inh-2: qHTS Assay for Inhibitors of Fructose-1,6-bisphosphate Aldolase from Giardia Lamblia: Primary screen confirmation | shares compounds with Giardia FBPA inh-1 | purified Giardia aldolase enzyme activity, qHTS | Potency, µM (titrated, usually from 57.5 µM), for inactives: at the top dose activity change, negative = inhibition, actives largely listed as inhibitors | hit rate 5% among 1,500; note: potency is the fitted concentration of half-maximal effect; % is set by controls: 0 for no effect and ±100 for the full control effect; nearly all actives have a fitted effect of over 45% in size
Rabbit FBPA inh: qHTS Assay for Inhibitors of Fructose-1,6-bisphosphate Aldolase from Giardia Lamblia: Rabbit FBPA Selectivity; shares compounds with Giardia FBPA inh-1; Rabbit muscle FBPA enzyme inhibition, selectivity counter-screen; Potency, µM (titrated, usually from 57.5 µM), for inactives: at the highest dose activity, negative = inhibition, actives largely listed as inhibitors; hit rate 4% among 1,500; note: potency is the fitted concentration of half-maximal effect; % is set by controls: 0 for no effect and ±100 for the full control effect; nearly all actives have a fitted effect of over 60% in size
Target sequence (P00883 whole entry, looked up): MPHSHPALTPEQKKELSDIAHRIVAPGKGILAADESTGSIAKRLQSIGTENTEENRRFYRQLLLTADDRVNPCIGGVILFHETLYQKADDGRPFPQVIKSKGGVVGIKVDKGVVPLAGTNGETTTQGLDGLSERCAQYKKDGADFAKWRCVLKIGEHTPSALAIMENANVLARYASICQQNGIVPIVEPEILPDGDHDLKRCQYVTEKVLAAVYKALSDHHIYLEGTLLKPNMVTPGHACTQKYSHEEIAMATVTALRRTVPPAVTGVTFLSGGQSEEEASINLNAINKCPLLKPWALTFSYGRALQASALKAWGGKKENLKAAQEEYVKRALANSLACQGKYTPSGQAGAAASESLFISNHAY
GAPDH coupling: qHTS Assay for Inhibitors of Fructose-1,6-bisphosphate Aldolase from Giardia Lamblia: Coupling assay counterscreen confirmation; shares compounds with Giardia FBPA inh-1; GAPDH coupling enzyme counterscreen, biochemical, qHTS; Potency, µM (series often up to 57.5 µM), for inactives: at the highest dose activity change, negative = inhibition, usual class: inhibitors; hit rate 6% among 1,500; AID 2795, 2010; note: potency is the fitted concentration of half-maximal effect; % is set by controls: 0 for no effect and ±100 for the full control effect; nearly all actives have a fitted effect of over 55% in size
Active calls of the source: *; u = inconclusive; x = no result shown; [ ] = another dose, or the depositor's remark. Unless noted, calls come from the whole dose curve; as a rule, active = well fitted curve in the direction sought with a large enough effect; inconclusive = small, poorly fitted or top-dose-only effect, or another doubt; inactive = no such curve, though single readings can be large; an effect the other way counts as inactive or inconclusive.

SMILES	Giardia FBPA inh-1	Tb PYK inh	Sm TGR block	CHX counter	Shiga toxin inh	LmPK inhibitor	Giardia growth	Mammalian tox	Giardia FBPA inh-2	Rabbit FBPA inh	GAPDH coupling
Cc1ccc(C(=O)NNC(=S)NC(=O)c2ccc(Cl)cc2Cl)cc1	u	-4%	-1%	6	-1	0%	-33%[38.3 µM]	u	10%	4%	11%
CCCCN1C(=O)CN(C2CCCCCC2)C(=O)C1c1ccc(OCC)c(OC)c1 (stereo not drawn)	x	-5%	7%	x	x	x	x	x	x	x	x
CCc1nnc(N/N=C/c2c(C)[nH]c3ccccc23)n1N	18µM*	-9%	x	-1	15	-2%	17%	0%	u	u	-24%
CC(=O)NCCNc1ncnc2ccc(-c3cccc(NS(C)(=O)=O)c3)cc12	0%	x	x	x	x	x	x	x	x	x	x
O=c1c2cn[nH]c2[nH]c(=S)n1-c1ccccc1F	7.1µM*	u	u	33	73	-1%	2%[38.3 µM]	-2%	-3%	-6%	-1%
NC(=O)CN(C/C=C/c1ccccc1)C/C=C/c1ccccc1	28µM*	16%	-2%	1	-6	2%	-11%	3%	-1%	2%	6%
COc1ccc2c(c1)C(=O)[C@@H](OC(=O)NCCc1ccc(OC)c(OC)c1)[C@H](c1ccc(OC)c(Br)c1)O2	1%	x	x	x	x	x	x	x	x	x	x
O=C(Nc1nnc(-c2ccco2)o1)c1ccc(N2C(=O)CCC2=O)cc1	18µM*	-3%	-21%	1	-5	0%	60%	18%	8%	3%	4%
C[C@H]1COC(=O)[C@H]2CCCN2C(=O)[C@@H](C)COC(=O)[C@H](Cc2ccccc2)NC1=O	3%[12.9 µM]	x	x	x	x	x	x	x	x	x	x
O=C(CNC(=O)c1ccccc1Br)N/N=C/c1cc(Br)ccc1O	12%	5%	6%	-3	29	-2%	x	x	x	x	x
CCCNC(=O)C1(C)CCN(C(=O)c2ccc(F)c(Cl)c2)C1 (stereo not drawn)	x	-1%	x	x	x	x	x	x	x	x	x
Cc1nc(SCC(=O)c2ccc(F)cc2)n[nH]1	28µM*	u	1%	8	50	17%	16%[10.4 µM]	14%	6%	-4%	8%
Cc1c(NC(=O)Nc2cccc(C(F)(F)F)c2)sc2nc3n(c(=O)c12)CCC(C)CC3 (stereo not drawn)	x	-2%	0%	x	x	x	x	x	x	x	x
CCOC(=O)c1ccc(Nc2ncnc3ccc(C)cc23)cc1	5%	4%	6%	6	10	1%	x	x	x	x	x
O=C(COc1ccc(Br)cc1CO)Nc1ccc(S(=O)(=O)N2CCCC2)cc1	x	6%	-7%	x	x	x	x	x	x	x	x
CCN(C(=O)CSc1nc(-c2ccc(C(C)C)cc2)no1)c1ccccc1	x	6%	-5%	x	x	x	x	x	x	x	x
CC(=O)NC(c1cccs1)c1cc([N+](=O)[O-])c2cccnc2c1O (stereo not drawn)	u	5%	-34%	-2	-7	0%	1%[38.3 µM]	29µM*	u	u	13µM*
